High-throughput results: PubChem, National Center for Advancing Translational Sciences (NCATS)
BAZ2B inh: qHTS Assay for Inhibitors of BAZ2B | AlphaScreen BAZ2B-H3K14Ac peptide displacement | Potency, µM (series often up to 114 µM), for inactives: at the top dose activity change, negative = inhibition, actives largely listed as inhibitors | 360,000 tested, 4.4% active | AID 504333, 2011; also: potency is read from the fitted curve at half-maximal effect; % is scaled to controls: 0 for no effect and ±100 for the full control effect; nearly all actives have a fitted effect of over 60% in size
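Multi-concentration screen (max 110 uM) measuring displacement of acetylated histone H3 peptide from BAZ2B by AlphaScreen, using 50 nM protein, 50 nM peptide and 10 ug/mL streptavidin donor plus Ni-chelate acceptor beads.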
PI5P4Ka inh: qHTS for Inhibitors of phosphatidylinositol 5-phosphate 4-kinase (PI5P4K). PI5P4Kalpha enzyme, ADP-Glo luminescence, 60 min; hits give low values. Phosphatidylinositol 5-phosphate 4-kinase type-2 alpha (Homo sapiens), P48426. AID 652105, 2013. 330,000 tested, 1.2% active. max response, %; active = max response of -50% or lower; inconclusive = between -30% and -50%; inactive = -30% or higher; also: value at the top dose of about 77 µM; % is scaled to controls: 0 for no effect and ±100 for the full control effect
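Enzyme plus substrate dispensed, test compounds pinned in, then ATP (5 microM final) added. After 60 min at RT, ADP-Glo reagent 1 for 45 min and reagent 2 for 30 min preceded luminescence imaging.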
PLK1 PBD inh: qHTS for Inhibitors of PLK1-PDB (polo-like kinase 1 - polo-box domain): Primary Screen; Serine/threonine-protein kinase PLK1 (Homo sapiens), P53350; Plk1 PBD binding of FITC phosphopeptide, fluorescence polarization; Potency, µM, for the others: max response, negative = inhibition, actives largely listed as inhibitors; 360,000 tested, 2.8% active; also: potency is read from the fitted curve at half-maximal effect; series mostly up to about 57 µM; % is scaled to controls: 0 for no effect and ±100 for the full control effect; nearly all actives have a fitted effect of over 65% in size
JMJD2A Tudor: qHTS Assay for Inhibitors of JMJD2A-Tudor Domain; AlphaScreen JMJD2A-Tudor / H3K4me3 peptide binding; AID 504339, 2011; Lysine-specific demethylase 4A (Homo sapiens), O75164; 390,000 tested, 4.4% active; Potency, µM (top dose mostly 114 µM), for the others: top-dose activity change, negative = inhibition, hits mostly inhibitors; also: potency is read from the fitted curve at half-maximal effect; % is scaled to controls: 0 for no effect and ±100 for the full control effect; nearly all actives have a fitted effect of over 50% in size
HP1b chromo inh: HTS for Inhibitors of HP1-beta Chromodomain Interactions with Methylated Histone Tails. Potency, µM (highest dose often 114 µM), for inactives: top-dose activity change, negative = inhibition, actives largely listed as inhibitors. Chromobox protein homolog 1 (Homo sapiens), P83916. AlphaScreen HP1-beta / biotin-H3K9me3 peptide binding. 390,000 tested, 0.56% active; also: potency is read from the fitted curve at half-maximal effect; nearly all actives have a fitted effect of over 70% in size
Target sequence (P83916 whole entry, looked up): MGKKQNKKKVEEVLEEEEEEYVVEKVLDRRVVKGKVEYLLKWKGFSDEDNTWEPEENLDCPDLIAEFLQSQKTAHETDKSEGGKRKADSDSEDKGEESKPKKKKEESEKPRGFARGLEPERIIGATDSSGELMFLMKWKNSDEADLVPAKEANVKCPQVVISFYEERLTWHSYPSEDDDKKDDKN
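AlphaScreen: HP1-beta (50 nM) preformed 30 min with biotin-H3(1-18)K9me3 peptide (50 nM) in PBS pH 7.4, 0.01% Tween-20. Compound added for 30 min at RT, then streptavidin donor/nickel chelate acceptor beads (10 ug/mL) for 30 min.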
G9a block: qHTS Assay for Inhibitors of Histone Lysine Methyltransferase G9a; Histone-lysine N-methyltransferase EHMT2 (Homo sapiens), Q96KQ7; G9a H3K9 monomethylation, AlphaScreen, 2 h; Potency, µM (highest dose often 102 µM), inactives show at the highest dose activity, negative = inhibition, hits mostly inhibitors; 350,000 tested, 8.8% active; AID 504332, 2011; also: potency is read from the fitted curve at half-maximal effect; % is scaled to controls: 0 for no effect and ±100 for the full control effect; nearly all actives have a fitted effect of over 75% in size
Target sequence (Q96KQ7 913-1193 limits assumed): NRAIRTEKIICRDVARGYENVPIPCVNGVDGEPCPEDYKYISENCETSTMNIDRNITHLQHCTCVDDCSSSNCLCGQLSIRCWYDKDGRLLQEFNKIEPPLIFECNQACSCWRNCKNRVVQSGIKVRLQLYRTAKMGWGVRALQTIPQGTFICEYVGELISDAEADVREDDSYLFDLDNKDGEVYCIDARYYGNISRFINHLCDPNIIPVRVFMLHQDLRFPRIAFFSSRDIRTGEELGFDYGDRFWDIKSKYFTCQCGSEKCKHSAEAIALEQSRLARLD
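Chemiluminescent proximity detection of H3K9 monomethylation, read after 10 min bead incubation in the dark. Reaction: 20 nM G9a, 500 nM biotin-H3K9 peptide, 20 uM SAM cofactor, 2 h, room temperature, following 15 min enzyme-compound preincubation.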
Numbers without * were called inactive; ? = inconclusive; · = not tested or not shown; [ ] = another dose, or the depositor's remark. The list is not random: actives were taken first. Their share in the collection is about 12%. Unless noted, calls follow the shape of the dose curve; as a rule, active = well fitted curve in the direction sought with a large enough effect; inconclusive = small, poorly fitted or top-dose-only effect, or another doubt; inactive = no such curve, though single readings can be large; an effect the other way counts as inactive or inconclusive.

SMILES | BAZ2B inh | PI5P4Ka inh | PLK1 PBD inh | JMJD2A Tudor | HP1b chromo inh | G9a block
CN(C)C1=NC(=O)/C(=C/c2ccc(-c3ccc(S(N)(=O)=O)cc3)o2)S1 | ? | · | · | · | · | 7.1µM*
CCOC(=O)C1=C(C)C(c2ccc(OC)cc2)NC(=S)N1 (stereo not drawn) | 1% | -30 | 6µM* | -85%[57.1 µM] | -14% | -43%[59 µM]
COc1cccc(/C=N/n2c(=S)n(C)c3cc(C)c(C)cc32)c1OC | -4%[57.1 µM] | 0 | -6% | -31% | 7% | ?
CN1CCN(c2ncc3nc(-c4cc(F)cc(F)c4)c(=O)n(-c4ccccc4)c3n2)CC1 | · | · | · | · | · | -45%[12.7 µM]
COC1CCCN(Cc2c(C(=O)N3CCN(C4CCCCC4)CC3)nc3ccccn23)C1 (stereo not drawn) | ? | 5 | -9% | -12% | 26% | 79µM*
Cc1ccc(-c2csc3ncn(CC(=O)N4CCOCC4)c(=O)c23)cc1C | -12% | 4 | 30µM* | -11%[11.4 µM] | -15% | -32%
Cc1ccccc1S(=O)(=O)NC(=O)C1(C)CCN1C(=O)CCc1ccc(Cl)cc1Cl (stereo not drawn) | · | 0 | 0% | · | · | ·
NC(=O)C1CCN(C(=O)CSc2nc3ccccc3s2)CC1 | 4% | 2 | ? | -3% | 25% | 22%[12.7 µM]
COC(=O)c1ccccc1NC(=O)CCS(=O)(=O)c1ccc(Br)cc1 | 2µM* | ? | 12µM* | 4µM* | 3.2µM* | 2.2µM*
CCOCCCNC(=O)c1ccc2c(c1)ncn2-c1ccc(C)cc1C | -13% | -12 | 19µM* | ? | -3% | 3%
CCCOC(=O)c1c(N)sc2c1CCC2 | ? | -11 | -29% | ? | ? | 50µM*
COCCCN1C(=O)C(CC(=O)NC(c2ccccc2)c2ccccc2)CC(C(=O)N2CCCCCC2)=C1C (stereo not drawn) | · | 4 | -4% | · | · | ·
OCC[C@@H]1C[C@H](O)[C@@H](O)[C@]2(OCCc3cc(Cl)ccc32)O1 | · | -4 | -13% | · | · | ·
O=S(=O)(Cc1ccccc1)N1CCN(Cc2ccc(Br)cc2)CC1 | -12% | -7 | 2% | 3.5µM* | ? | 12%
O=C(CSc1nnc(-c2ccccc2)o1)Nc1ccccc1F | 14% | 0 | 21µM* | ? | 17% | 6%[59 µM]
COc1ccc(C(=O)OCC(=O)c2ccco2)cc1[N+](=O)[O-] | · | -59* | -3% | · | · | ·
C=CCNC(=O)C(=O)NCC(c1ccc2c(c1)OCO2)N1CCN(c2ccc(F)cc2)CC1 (stereo not drawn) | -39% | -12 | 24µM* | ? | -16% | -18%
Cc1ccc(NC2(C#N)CCCC2)cc1 | · | 0 | -14% | -18% | 14% | ·
N#Cc1ccc(C(=O)NNC(=O)c2ccncc2)cc1 | -2% | 2 | 0% | -7% | 32% | 12%
CCOc1ccc(CNC(=O)CCC(=O)N2CC(C)Sc3ccccc32)cc1 (stereo not drawn) | -8% | · | · | -14% | 9% | -5%[59 µM]
C/C(=N\NS(=O)(=O)c1ccccc1)c1cc(Cl)cc(Cl)c1O | ? | 0 | -17% | -30% | 5% | 45µM*
O=C(CCC(=O)N(CC(=O)NC1CCCCC1)CC1CCCO1)Nc1nccs1 (stereo not drawn) | -4% | -8 | 27µM* | -13% | -25% | ·
O=[N+]([O-])c1ccc2nc(-c3ccccc3)[nH]c2c1 | -3% | -8 | -7% | -26% | -5% | 20%[59 µM]
CC(=O)c1ccc(NC(=O)c2cccc(N3C(=O)c4ccccc4C3=O)c2)cc1 | -31% | 3 | -12% | -5% | 14% | 79µM*
O=C(CNC(=O)c1ccc(N2C(=O)c3ccccc3C2=O)cc1)OCC(=O)c1ccccc1 | -1% | -18 | 24µM* | -27% | -6% | 10%[59 µM]
SMILES | BAZ2B inh | PI5P4Ka inh | PLK1 PBD inh | JMJD2A Tudor | HP1b chromo inh | G9a block
CCOc1ccc(N2CC(C(=O)Nc3ccc(S(=O)(=O)N4CCOCC4)cc3)CC2=O)cc1 (stereo not drawn) | -5% | · | -2% | -17% | 5% | -43%
COc1ccc(-c2oc3ccccc3c2C(=O)OCc2ccccc2OC)cc1 | 57% | 26 | -5% | 76% | 214% | 2%
NC(N)=NC[C@@H]1COC2(CCCCC2)O1 | · | · | · | · | · | 29%[21.5 µM]
Cc1ccc(C)c(NNC(N)=S)c1 | -16% | 4 | -15% | -27% | 6% | 35µM*
Cc1ccc2nc(SCC(=O)Nc3ccc(C(N)=O)cc3)[nH]c2c1 | 16% | -4 | -16% | -12% | ? | 40µM*
CC(=O)NCc1ccc(C(=O)CCl)cc1 | · | 0 | 4.2µM* | -5% | 74% | ?
CCC(=O)Nc1cccc(NC(=O)c2cccc([N+](=O)[O-])c2C)c1 | 8% | 5 | -4% | -9% | 16% | -2%[59 µM]
COC(=O)CCC(=O)NC(=S)Nc1sc(C)c(C)c1C(N)=O | 5% | -8 | -23% | -25% | 1% | 8.9µM*
CCOC(=O)c1cc(-c2ccccc2)n(CC(=O)Nc2cc(Cl)c(OC)cc2OC)c1C | 4% | · | · | -12% | 55% | -21%[59 µM]
Nn1nnc2ccccc21 | 3% | 3 | -17% | -17% | 48% | 41%[59 µM]
O=C(O)c1cc([N+](=O)[O-])ccc1NCc1ccccn1 | 79µM* | -14 | -3% | 79µM* | 27% | 23%[2.33 µM]
COc1ccc(C2Nc3ccccc3C(=O)N2NS(C)(=O)=O)c(OC)c1 (stereo not drawn) | -1% | 0 | 21µM* | -13% | 25% | -3%
O=C(CN1C(=O)S/C(=C\c2ccc(-c3cc(C(=O)O)ccc3Cl)o2)C1=O)Nc1ccc2c(c1)OCO2 | 8.9µM* | · | · | · | · | ?
Cc1ccc(C(=O)NCC(=O)Nc2ncccc2C)s1 | -3% | 8 | -4% | -9% | 5% | 0%[12.7 µM]
O=[N+]([O-])c1cccc(NC(=S)N2CCc3ccccc32)c1 | 17% | 11 | -1% | ? | 5% | ·
CCc1ccc(OCCOCC(O)CNC(C)CC)cc1 (stereo not drawn) | -4% | 20 | 6% | -5% | 36% | ?
O=C1/C(=C/C=C/c2ccco2)SC(=S)N1c1ccc(O)cc1 | 32µM* | -102* | ? | -31%[11.4 µM] | 28µM* | 13µM*
O=C(Nc1cccc(S(=O)(=O)Nc2ccccc2F)c1)c1ccco1 | · | -5 | ? | -25% | -7% | ·
CCOc1ccc(N2CC(NC(=O)C3CCCCC3)CC2=O)cc1 (stereo not drawn) | 3% | · | · | -9% | 26% | 8%[59 µM]
